Data from the supplement of paper PMC12067926.

Tests used:
Assay in all cases: relative growth (AUC of 72 h growth curve relative to DMSO control, dAUC) (ratio); higher = more growth (less inhibition), active = hit call of the paper
Conditions in all cases: 20 µM;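 active = growth AUC significantly below the DMSO wells by Dunnett test; inactive = the rest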
[1] = system: Aeromonas 1 (Aeromonas sp. AE235)
Method in brief: (§1)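 Isolates from Icelandic stream sediments and Silwood Park soil, along with whole sediment communities, were grown in Luria–Bertani medium to carrying capacity and diluted 1:100 into 96-well plates with each chemical at 20 µM (1% DMSO). A600 was measured hourly for 72 h, and values were averaged over three biological replicates. Relative growth (dAUC) is the spline-integrated growth-curve area over the mean of the DMSO controls.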

[2] = system: Aeromonas 2 (Aeromonas sobria)
Method in brief: as §1

[3] = system: Aeromonas 3 (Aeromonas popoffii)
Method in brief: as §1

[4] = system: Argrobacterium 1 (Agrobacterium sp.)
Method in brief: as §1

[5] = system: Arthrobacter 1 (Arthrobacter humicola)
Method in brief: as §1

[6] = system: Arthrobacter 2 (Arthrobacter humicola)
Method in brief: as §1

[7] = system: Arthrobacter 3 (Arthrobacter sp.)
Method in brief: as §1

Community 4 = system: Community 4
Method in brief: as §1

Community 6 = system: Community 6
Method in brief: as §1

Measured: relative growth

CCCCc1c(C)nc(NCC)nc1OS(=O)(=O)N(C)C
inactive: [1] 0.942 | [2] 0.942 | [3] 1.04 | [4] 1.03 | [5] 0.911 | [6] 0.863 | [7] 0.926 | Community 4 0.948 | Community 6 0.944

CCc1nn(C)c(C(=O)NCc2ccc(Oc3ccc(C)cc3)cc2)c1Cl
inactive: [1] 1.03 | [2] 1.06 | [3] 1.05 | [4] 1.02 | [5] 1.04 | [6] 0.892 | [7] 1.02 | Community 4 0.865 | Community 6 0.897

CNC(=O)Oc1cccc(/N=C/N(C)C)c1
inactive: [1] 1 | [2] 0.973 | [3] 0.975 | [4] 0.977 | [5] 0.93 | [6] 0.951 | [7] 1.1 | Community 4 0.984 | Community 6 0.995

CCNC(=O)NC(=O)/C(C#N)=N/OC
inactive: [1] 0.983 | [2] 0.967 | [3] 0.988 | [4] 1.01 | [5] 0.901 | [6] 0.894 | [7] 0.975 | Community 4 0.963 | Community 6 1

C#CCOc1ccc(CCNC(=O)C(OCC#C)c2ccc(Cl)cc2)cc1OC (stereo not given)
inactive: [1] 0.978 | [2] 0.985 | [3] 1 | [4] 1.05 | [5] 1.04 | [6] 0.935 | [7] 0.953 | Community 4 0.951 | Community 6 1.02
